S-ASM inh: Inhibitors of Secretory Acid Sphingomyelinase (S-ASM): qHTS | 0.006% of 340,000 active | Sphingomyelin phosphodiesterase (Homo sapiens), P17405 | placental ASM, HMU-PC fluorogenic substrate, 60 min | Potency, µM (series often up to 57.5 µM), for inactives: at the top dose activity change, negative = inhibition, usual class: inhibitors; further: potency means the concentration at half of the fitted maximal effect
Target sequence (P17405 47-631 limits assumed): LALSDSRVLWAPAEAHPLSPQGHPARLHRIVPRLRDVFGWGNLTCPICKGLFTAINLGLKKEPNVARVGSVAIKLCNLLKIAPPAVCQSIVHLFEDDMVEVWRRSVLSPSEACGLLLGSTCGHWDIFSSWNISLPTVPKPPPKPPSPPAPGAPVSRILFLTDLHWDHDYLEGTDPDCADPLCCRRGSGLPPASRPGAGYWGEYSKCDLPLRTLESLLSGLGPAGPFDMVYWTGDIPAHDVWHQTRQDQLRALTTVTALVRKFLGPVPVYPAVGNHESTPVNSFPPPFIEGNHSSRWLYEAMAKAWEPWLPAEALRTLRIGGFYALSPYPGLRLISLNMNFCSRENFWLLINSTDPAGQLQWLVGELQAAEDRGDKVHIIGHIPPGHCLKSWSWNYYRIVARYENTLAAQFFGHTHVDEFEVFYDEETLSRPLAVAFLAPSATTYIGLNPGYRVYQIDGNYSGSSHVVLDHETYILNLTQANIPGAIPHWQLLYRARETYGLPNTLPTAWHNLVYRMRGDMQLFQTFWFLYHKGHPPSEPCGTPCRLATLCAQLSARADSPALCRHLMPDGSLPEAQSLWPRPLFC
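Fluorogenic HMU-PC substrate (9 uM final) is turned over by placental ASM in 60 min at 37 C after a 10 min compound preincubation. Reaction ended by alkaline stop (pH 10), with fluorescence read at 386/447 nm.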
Mm-Cpn inhibitor: Inhibitors of TCP-1 ring complex (TRiC) of Methanococcus maripaludis (MmCpn): qHTS. Chaperonin Mm-Cpn (Methanococcus maripaludis). purified Mm-Cpn ATPase, ADP Transcreener TR-FRET. Potency, µM (titrated, usually from 76.9 µM), for inactives: top-dose activity, negative = inhibition, actives largely listed as inhibitors. 0.031% of 330,000 active. AID 504842, 2011; further: potency means the concentration at half of the fitted maximal effect; on the % scale 0 is the no-effect control and ±100 the full control effect; nearly all actives have a fitted effect of over 80% in size
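ATP (10 uM final) was added to archaeal chaperonin (25 nM final) after 10 min exposure to test compound at 37°C; after 30 min further incubation, ADP was detected by competitive TR-FRET.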
p53 reactivator: qHTS assay for re-activators of p53 using a Luc reporter; Potency, µM (highest dose often 92.2 µM), inactives show at the top dose activity change, positive = activation, actives largely listed as activators; H1299 p53-A138V BP100-luciferase reporter, luminescence, 24 h; AID 504706, 2011; 0.063% of 320,000 active; further: potency means the concentration at half of the fitted maximal effect; % of control where 0% means no effect; nearly all actives have a fitted effect of over 45% in size
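p53-null H1299 cells stably carrying temperature-sensitive p53-A138V and a BP100-luciferase reporter were pinned with compounds (4-point, 1:5 series) and held 24 hrs at 37 deg C. Luminescence was read 10 min after detection reagent.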
PINK1 modulator: A Quantitative High throughput Screen to Identify Chemical Modulators of PINK1 Expression; PINK1 immunofluorescence, high-content cytometry, 24 h; 0.2% of 410,000 active; AID 624263, 2012; Potency, µM (series often up to 76.6 µM), inactives show at the highest dose activation (PINK1 increase), most hits filed as activators; active means well fitted activation curve with a large enough effect; inconclusive means small, poorly fitted or top-dose-only effect; cell line not stated here; further: potency means the concentration at half of the fitted maximal effect; % of control where 0% means no effect; nearly all actives have a fitted effect of over 65% in size
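Cells are seeded, rested 12 hours, then given compound at five concentrations or DMSO for 24 hours. After fixation, blocking and antibody staining, PINK1 amount and mitochondrial localization are scored; CCCP serves as control.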
CCT modulator: High-Throughput Screening for Modulators of Cytosolic Chaperonin Activity | AID 651819, 2012 | purified chaperonin ATPase assay, HTRF ADP detection, 30 min | 0.3% of 360,000 active | activity change, % (concentration not given with the values), hits read low; in the data active means activity change below about -30%; further: on the % scale 0 is the no-effect control and ±100 the full control effect
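TRiC at 40 or 20 nM final (batch-dependent) in 30 mM Tris pH 7.4, 100 mM KCl, 5 mM MgCl2, 1 mM DTT, with compound at single 76 uM and 10 uM ATP, 30 min at 37 deg C. ADP detected by HTRF Transcreener, 665/615 ratio.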
12-LOX inh: Primary qHTS assay for inhibitors of human arachidonate 12S-lipoxygenase (ALOX12): Round 2; purified 12hLO, xylenol orange hydroperoxide absorbance; Potency, µM (series often up to 108 µM), for the others: at the top dose activity change, negative = inhibition, actives largely listed as inhibitors; 1.1% of 580,000 active; AID 1671190, 2021; further: potency means the concentration at half of the fitted maximal effect; on the % scale 0 is the no-effect control and ±100 the full control effect
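Purified human 12hLO (150 nM final) in 25 mM Hepes, 0.01% Triton X-100, pH 7.0 was preincubated 15 min at room temperature with compound. Then 40 uM arachidonic acid was added, 30 min. Hydroperoxide was read by Fe-XO absorbance ratio 573/405 nm.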
* = called active by the depositor; i = inactive; ? = inconclusive; · = no result shown; ! = not active in a repeat; [ ] = another dose, or the depositor's remark. In the library only some 1.4% were active in any assay of this set; here they are far more common. Unless noted, the call rests on the fitted dose curve; in most records, active means well fitted curve in the direction sought with a large enough effect; inconclusive means small, poorly fitted or top-dose-only effect, or another doubt; inactive means no such curve, though single readings can be large; an effect the other way counts as inactive or inconclusive.

SMILES	S-ASM inh	Mm-Cpn inhibitor	p53 reactivator	PINK1 modulator	CCT modulator	12-LOX inh
CCN(C(=O)C(=O)c1c(C)n(C)c2ccccc12)c1ccc(OC)cc1	·	·	·	·	·	-5%
CN1C(=O)c2cccc(NCCCN3C(=O)c4ccccc4C3=O)c2C1=O	18%	1%	-2%	7.1µM*	0	5%
c1ccc2c[n+](Cc3cccc4ccccc34)ccc2c1	·	·	·	·	·	-7%
Cc1nnc(SCC(=O)NC23CC4CC(CC(C4)C2)C3)n(N)c1=O	-1%	0%	7%	0%	-42*	12%
Cc1ccc(Cc2c(-c3ccc(Br)cc3)nc3ccc(Cl)cn23)cc1	·	·	·	6%	-3	35µM*
Cc1ccccc1C(=O)NNC(=S)NC(=O)COc1ccccc1	2%	-2%	-2%	-6%[38.3 µM]	3	3.5µM*
O=C(Nc1ccccn1)c1cc2cc([N+](=O)[O-])ccc2s1	-1%	-4%	?	2%	-1	-2%
NC(=O)c1nc(Nc2ccccc2)sc1NC(=O)c1c(F)cccc1F	·	·	·	2%	·	-14%
CCC(CO)Oc1cc(NC(=O)c2ccccc2F)c2ncn(C(C)C)c2c1 (centres undefined)	-4%	-9%	-2%	0%	2	28µM*
CCSc1nnc(NC(=O)NC(C)(C(F)(F)F)C(F)(F)F)s1	0%	0%	?	20µM*	-1	-13%
COc1ccc2ccccc2c1CNC1CCN(c2ccc(C(=O)N3CCOCC3)cc2)CC1	·	·	·	·	·	16%
CN(CC(O)COCC(Cl)CCl)S(=O)(=O)O (centres undefined)	·	·	·	·	·	36%
Fc1cccc(F)c1-c1nc2c(s1)CCc1onc(-c3ccc(Br)cc3)c1-2	3%	·	·	0%	0	14µM*
C/C=C/C=C/CO	·	·	·	·	·	4%[176 µM]
O=C(/C=C/c1ccco1)NC(=S)Nc1ccc(Cl)cn1	-1%	-1%	?	6%	-5	35µM*
Cc1ccc(-c2[nH]c(=S)[nH]c(=O)c2C#N)cc1	7%	0%	7%	-1%	0	16µM*
Cc1ccc(NC(=O)CCc2ncc(-c3ccc(F)cc3)o2)c(C)c1	·	·	·	·	·	0%
O=C(Nc1oc2ccc(Cl)cc2c(=O)c1-c1ccccc1)c1ccc([N+](=O)[O-])cc1	·	·	·	·	·	1%
O=C(Cn1nc(C(=O)O)c2ccccc2c1=O)c1ccc(C2CCCCC2)cc1	·	·	·	·	·	-2%
COc1ccc(-c2csc(N3N=C(C)CC3c3cc(OC)c(OC)c(OC)c3)n2)cc1 (centres undefined)	·	·	·	·	·	-2%
S=C(NCc1ccc(Cl)cc1)Nc1ccc(Nc2ccccc2)cc1	·	·	·	·	·	18µM*
O=C(N/N=C/c1ccccc1)C1CC1c1ccccc1 (centres undefined)	·	·	·	·	·	2%
O=C1c2ccccc2NC(c2ccc(-c3cccc(F)c3)o2)N1O (centres undefined)	-1%	?	?	3%	·	35µM*
CC(C)N(C(=O)Cn1c(-c2ccccc2Cl)nc2ccccc21)c1ccccc1	-1%	2%	4%	-3%	-55*	-11%
CCNC(=S)NCc1ccc(OC)c(OC)c1	1%	0%	-1%	1%	-1	0%
SMILES	S-ASM inh	Mm-Cpn inhibitor	p53 reactivator	PINK1 modulator	CCT modulator	12-LOX inh
Cc1cc(C)n2c(SCC(=O)NC3CCCCC3C)nnc2n1 (centres undefined)	5%	-1%	0%	3%	0	175%
Cc1ccccc1C(=O)NC(=S)NCCC1=CCCCC1	-2%	0%	24%	18%	-1	22µM*
COc1ccc(CN2C(=O)C(CC(=O)NCCN3CCOCC3)CC(C(=O)N(C)C)=C2C)cc1 (centres undefined)	·	·	·	0%	1	4%
O=c1ccc(-c2cc(-c3cccc4cn[nH]c34)cn3cncc23)c[nH]1	·	·	·	·	·	32µM*
CCc1ccc(-n2nc3cc(C)c(N)cc3n2)cc1	i	-1%	·	0%	2	20µM*
CC(NC(=O)C1CCCCC1)c1ccncc1 (centres undefined)	·	·	·	·	·	-18%
CCc1cc(C(c2ccccc2OC)N2CCN(C)CC2)c(NC(=O)c2ccco2)s1 (centres undefined)	·	·	·	·	·	40µM*
COCCCN1C(=O)N(Cc2nncn2C(C)C)C(=O)C12CCNCC2	·	·	·	·	·	18µM*
CNC(=O)c1ccc(CNC(=O)c2nccnc2N)cc1	·	·	·	·	·	24%
CC(OC(=O)c1cccc(S(=O)(=O)N(C)C)c1)C(=O)c1ccccc1 (centres undefined)	·	·	·	·	·	-9%
Cc1c(Cl)cccc1NC(=O)NCCCN(C)CC(F)(F)F	·	·	·	·	·	7%
O=C(NNC(=O)C12CC3CC(CC(C3)C1)C2)c1ccccc1F	-2%	0%	22%	-1%	-45*	-5%
Clc1cccc(-c2cccc3nccn23)c1Cl	·	·	·	-1%	-2	4%
c1cncc(-c2nccc(NCc3cccs3)n2)c1	·	·	·	-1%	·	20µM*
COc1cccc(CC(=O)N2CCC3(CC2)N(C)C(=O)CS3(=O)=O)c1	·	·	·	·	·	39%
Cn1cccc1C(=O)NC1CCCCCC1	4%	-2%	7.1µM*	2%	-2	2%
CCCCN(CCCC)CC(O)Cn1cc(/C=C/C(=O)c2ccccc2)c2ccccc21 (centres undefined)	·	·	·	?	·	45µM*
COc1ccc(-c2cnc(C)o2)cc1S(=O)(=O)Nc1ccc(C)c(F)c1	·	·	·	5%	·	50µM*!
O=C(Cn1cc(C(F)(F)F)ccc1=O)N/N=C/c1ccc(O)cc1	-3%	4%	-1%	-1%	-39*	11%
COc1ccc(-c2cc(=S)ss2)cc1	·	·	·	·	·	18µM*!
Cc1occc1-c1nnc(SCC(=O)Nc2nc(C(C)(C)C)cs2)o1	-2%	-1%	25%	14µM*	1	20%
CCOC(=O)c1ccccc1NC(=O)c1cccs1	-2%	-2%	2%	0%	-5	1%
Cn1nc(C2CCN(C(=O)c3ccccc3Cl)CC2)[nH]c1=O	·	·	·	·	·	10%[176 µM]
Cc1ccc(C(=O)Nc2ccc3oc(-c4ccccc4C)cc(=O)c3c2)cc1	·	·	·	·	·	-4%

Screening data (PubChem)
